PubChem BioAssay AID463173 (ICCB-Longwood Screening Facility, Harvard Medical School, 2010)
About 4,300 (8.3%) of roughly 52,000 compounds were called active. Many of the other results were omitted from the sample, so actives are more common in it than they were. Unmarked numbers belong to inactive results. No stated cut-off is given here; in the data, active means survival mostly below about 52% (no sharp cut-off); inactive means mostly above about 56%.

test system: DeltatarO mutant; test: growth inhibition of S. aureus wild type versus tarO mutant, primary screen, teichoic acid synthesis inhibitors, RN4220, OD600 (AID 463173); conditions: OD600, 18 h, active compounds read low, screened at 18.75 µg/mL (by protocol)

SMILES	survival
CCn1cc(CNC(=O)c2cc(-c3ccc(C)c(C)c3)nc3ccccc23)c(C)n1	123%
O=C(COCc1cc(-c2ccco2)on1)Nc1ccc(OC(F)(F)F)cc1	92%
COc1ccc(CC(=O)Nc2sc3c(c2C(=O)Nc2cccc(Cl)c2)CCCCC3)cc1	59%
Cc1ccc2nc(NC(=O)c3cc(=O)c4cc(Cl)ccc4o3)sc2c1	47%
COc1ccc(-c2cc(C(F)(F)F)nc(SCC(=O)N3CCC(C)CC3)n2)cc1	56%
O=C(Cn1cnc2onc(-c3ccc(F)cc3)c2c1=O)N1CCN(c2ccccc2F)CC1	76%
CC1CCC(NC(=O)c2ccc3c(c2)N(Cc2cccc(Cl)c2)C(=O)c2ccccc2S3(=O)=O)CC1 (centres undefined)	74%
COc1ccc(CCNC(=O)c2cc3c(s2)-c2c(C)cccc2OC3)c(OC)c1	85%
COc1cc2ccccc2cc1C(=O)Nc1ccc2oc(-c3ccc(F)cc3Cl)nc2c1	59%
Cc1ccc(C)c(NC(=O)CCn2cnnn2)c1	148%
CCCN(CCC)S(=O)(=O)c1ccc(C(=O)N2CCC(=O)c3ccccc32)cc1	94%
CCOC(=O)c1sc(=S)n(C)c1C	88%
COc1cccc2cc(-c3nc(-c4ccc(Cl)cc4)cs3)c(=O)oc12	83%
CNC(=O)C1CCC(Cn2c(=O)c3sccc3n(CC(=O)Nc3cc(F)ccc3F)c2=O)CC1 (centres undefined)	79%
CCN(CC)c1ccc2cc(-c3nc(-c4ccc(Cl)cc4Cl)cs3)c(=O)oc2c1	37% (active)
CCC(Sc1nnc2c3ccccc3n(CC)c2n1)C(=O)Nc1ccc(NC(C)=O)cc1 (centres undefined)	104%
CN1C(=O)Cc2cc(S(=O)(=O)CCC(=O)N3CCN(c4cccc(Cl)c4)CC3)ccc21	62%
Cc1ccc(CCNC(=O)CCCc2nnc3n(C)c(=O)c4sccc4n23)cc1	86%
CC(=O)c1ccc(NC(=O)CCCc2nc(-c3cccc(C)c3)no2)cc1	69%
CCN(CC)c1ccc(NC(=O)c2cnn(-c3ccccc3)c2-n2cccc2)c(C)c1	115%
COc1ccc(NC(=O)Cn2c(=O)n(-c3cccc(C)c3)c(=O)c3c2c2cc(C)ccc2n3C)cc1OC	79%
Cc1ccc(/C=C(\C#N)c2nc3ccccc3c(=O)[nH]2)cc1	93%
CCc1ccccc1NC(=O)CSc1nc2c(c(=O)[nH]1)CN(Cc1ccccc1OC)CC2	75%

SMILES	survival
Cc1ccc(OCC(=O)Nc2nc(-c3ccc(Br)cc3)ns2)cc1C	110%
CC(=O)c1ccc(NC(=O)Cn2c(=O)c3cccn3c3ccccc32)cc1	42% (active)
O=C(c1[nH]c2ccccc2c1Sc1ccc(Cl)cc1)N1CCCCC1	11% (active)
COC(=O)CSc1ncc(C#N)c(N)n1	110%
O=C(CCNS(=O)(=O)c1cccc2nonc12)Nc1ccc(F)cc1	45% (active)
O=C(CNS(=O)(=O)c1ccc(Br)s1)N1CCN(c2ccc(F)cc2)CC1	27% (active)
Cc1cc(NC(=O)c2cc(-c3cccc(Cl)c3)on2)nn1Cc1ccc(Cl)cc1	43% (active)
COc1ccc(N(C(=O)c2ccccc2)S(=O)(=O)c2ccc3c(c2)n(C)c(=O)n3C)cc1	89%
COc1ccc(-c2nc3n(n2)C(c2ccc(OC)cc2)C(C(=O)Nc2cccnc2)=C(C)N3)cc1 (centres undefined)	89%
Cc1ccccc1NC(=S)N1CCC(NC(=O)C(C)(C)C)CC1	92%
Nc1c(C(=O)Nc2cccc(Cl)c2)sc2nc3c(cc12)CN(Cc1ccccc1)CC3	69%
COc1ccc(-n2nc3cc(C)c(NC(=O)Cc4ccc(Cl)cc4)cc3n2)cc1	56%
COC(=O)Cn1c(C(=O)OC)cc2c1ccn2-c1ccc(F)cc1	93%
Cc1ccc(NC(=O)CCCn2c(=O)c3cccn3c3ccccc32)cc1Cl	68%
CCOC(=O)c1cc(S(=O)(=O)N2CCN(c3ccccc3F)CC2)[nH]n1	-5% (active)
CCOc1ccc(NC(=O)CSc2nnc(-c3ccc(C)cc3)c(-c3ccc(C)cc3)n2)cc1	115%
O=S(=O)(NC1CCCC1)c1ccc(Br)cc1	93%
COc1ccc(NC(=O)CSc2oc(-c3cccs3)nc2S(=O)(=O)c2ccc(Br)cc2)c(OC)c1	57%
Fc1ccccc1-n1ncc2c1ncn1nc(Cc3ccccc3)nc21	74%
Cc1ccc2c(=O)cc(C(=O)NCc3ccccc3)oc2c1	39% (active)
CCN(Cc1ccccc1)C(=O)CCc1c(C)nc2c(c(C)nn2-c2ccc(C)c(C)c2)c1C	95%
CCC1CN(C(=O)NCc2ccc(C)cc2)c2cc(Cl)ccc2O1 (centres undefined)	93%
CCc1cnc2c(c1SC(C(C)=O)C(=O)N(C)C)c(=O)n(C)c(=O)n2C (centres undefined)	95%

SMILES	survival
COc1ccc(CN2CCN(c3ncnc4sc5c(c34)CC(C)CC5)CC2)cc1F (centres undefined)	83%
COCCCN1C(=O)c2[nH]nc(-c3ccccc3O)c2C1c1ccc(OC)cc1 (centres undefined)	53%
Cn1c(=O)c2cc(C(=O)N3CCN(c4cccc(C(F)(F)F)c4)CC3)sc2c2ccccc21	92%
CCN(c1ccccc1)S(=O)(=O)c1ccc(F)c(C(=O)Nc2ccc(C)cc2)c1	100%
CCCCOc1ccc(C(=O)OCC2CCCN3CCCCC23)cc1OC (centres undefined)	107%
O=C(CN1C(=O)CSC1=O)c1ccccc1	88%
CCOc1ccccc1CN(CCc1ccc2c(c1)OCO2)Cc1cccc(OC)c1OC	34% (active)
CCOC(=O)c1cnc2ccc(C)cc2c1NCCc1ccc(OC)c(OC)c1	136%
Cc1cccc(C(=O)Nc2ccc(OCc3cc(=O)n4ccsc4n3)cc2)c1	101%
CS(=O)(=O)c1ccc(-c2nnc(NC(=O)c3ccc4c(c3)OCCO4)o2)cc1	60%
CCOC(=O)c1c(-c2ccccc2)oc2ccc(NS(=O)(=O)c3ccc(OC)cc3)cc12	60%
Cc1ccc2ccc(C(Nc3ccccn3)c3ccccc3)c(O)c2n1 (centres undefined)	39% (active)
CC(=O)Nc1nonc1-c1nnc(SCc2ccc(Cl)cc2)n1C	42% (active)
Cc1ccccc1NC(=O)c1c(C)oc2ccc(O)c(CN3CCCC(C)C3)c12 (centres undefined)	108%
O=C(NCCc1ccccc1)c1ccc2c(c1)N(Cc1c(F)cccc1Cl)C(=O)CS2	54%
COc1cccc(CNC(=O)CSc2ccc(-c3sc(-c4ccccc4)nc3C)nn2)c1	26%
Cc1ccccc1C(=O)OCc1cc(=O)n2nc(C(C)C)sc2n1	81%
CS(=O)(=O)c1ncc(Cl)c(C(=O)N(Cc2ccc(Cl)cc2)Cc2ccco2)n1	4% (active)
CC(=O)Nc1cc(-c2ccc(Cl)cc2)[nH]n1	106%
CCCCNC(=O)c1ccc2c(c1)ncn2-c1cc(OC)ccc1OC	112%
COc1ccc(-n2cnc3cc(C(=O)NCCC4=CCCCC4)ccc32)cc1	75%
CC(=O)N1CCC(N(Cc2ccco2)C(=O)Nc2ccc(C)c(Cl)c2)CC1	128%
CCCOc1cccc(C(=O)Nc2cccc(NC(=O)c3ccc(Cl)cc3Cl)c2)c1	88%

SMILES	survival
O=C(COc1ccc(Cl)cc1)Nc1ccc(-c2nc3ccccc3s2)c(O)c1	68%
Cc1nn(Cc2ccc(Cl)cc2)c(C)c1NC(=O)c1noc2c1CCc1ccccc1-2	31% (active)
C=Cc1ccc(Cn2nc(-c3ccc(C)cc3)ccc2=O)cc1	35% (active)
CCc1c(C)sc2c1CCN(C(=O)Nc1cc(OC)c(OC)c(OC)c1)C2c1ccccc1 (centres undefined)	25% (active)
CC1CCN(S(=O)(=O)c2ccc3c(ccc(=O)n3CC(=O)NCc3ccc(Cl)cc3)c2)CC1	75%
COc1cc2c(cc1OC)C(COc1ccc3c(C)cc(=O)oc3c1)N(C(=O)Cc1ccc(F)cc1)CC2 (centres undefined)	80%
Cc1ccc(CCNc2nc3ccccc3c3nc(-c4cccnc4)nn23)cc1	66%
COc1ccc(CNC(=O)Cn2nc3c(cc2=O)CCCC3)cc1	46% (active)
CN(C)c1ccc(-c2nc3ccc(Cl)cn3c2Nc2ccc3c(c2)OCCO3)cc1	143%
Cc1ccc(CN2C(=O)SC(Nc3ccc(Cl)cc3)C2=O)cc1 (centres undefined)	30% (active)
Cc1ccc(-c2nnc(Nc3ccc(S(N)(=O)=O)cc3)c3ccccc23)cc1S(=O)(=O)N1CCCCC1	103%
Cc1ccc(C)c(NC(=O)CCc2c(C)n(C)c3cc(-c4ccccc4C)nn3c2=O)c1	63%
Cc1ccc(C)c(NC(=O)CCOc2ccccc2)c1	77%
Fc1ccccc1Cc1cn2cc(-c3ccc(Cl)cc3)nc2s1	66%
COc1ccc(OC)c(NC(=O)c2ccc(-c3nc(COc4ccccc4)c(C)o3)cc2)c1	62%
CCC1CN(C(=O)NCc2ccccc2)c2cc(Cl)ccc2O1 (centres undefined)	46% (active)
CCc1nc2ccccc2n1CCCCOc1ccc(C)cc1	1% (active)
COCCCNC(=O)Nc1cc(C(=O)NCc2ccc(OC)cc2)ccc1N1CCCC1	67%
COc1cc(CNC(=O)c2sc3ncccc3c2-n2cccc2)cc(OC)c1OC	118%
CCc1nc2ccc(C(=O)NCCc3ccccc3OC)cc2nc1CC	73%
